Compounds with a hit are over-represented: about 22% of the library has one in this group of screens.
Cycloheximide cs = Cycloheximide Counterscreen for Small Molecule Inhibitors of Shiga Toxin. cell reporter, cycloheximide protein synthesis inhibition counterscreen. max response, %. hit rate 12% among 300,000. AID 2314, 2010; in the data active means max response mostly above about 13%, no sharp cut-off; inactive means mostly below about 14%; further: read at 38.3 µM for the half of the compounds with a filed dose; 0% is about no effect
LmPK inhibitor = qHTS Assay for Inhibitors of Leishmania Mexicana Pyruvate Kinase (LmPK); Q27686; hit rate 0.37% among 290,000; purified LmPK, Kinase-Glo ATP luminescence, 1 h; Potency, µM (highest dose often 57.5 µM), for the others: top-dose activity change, negative = inhibition, hits mostly inhibitors; further: potency means the concentration at half of the fitted maximal effect; on the % scale 0 is the no-effect control and ±100 the full control effect
Target sequence (Q27686 whole entry, looked up): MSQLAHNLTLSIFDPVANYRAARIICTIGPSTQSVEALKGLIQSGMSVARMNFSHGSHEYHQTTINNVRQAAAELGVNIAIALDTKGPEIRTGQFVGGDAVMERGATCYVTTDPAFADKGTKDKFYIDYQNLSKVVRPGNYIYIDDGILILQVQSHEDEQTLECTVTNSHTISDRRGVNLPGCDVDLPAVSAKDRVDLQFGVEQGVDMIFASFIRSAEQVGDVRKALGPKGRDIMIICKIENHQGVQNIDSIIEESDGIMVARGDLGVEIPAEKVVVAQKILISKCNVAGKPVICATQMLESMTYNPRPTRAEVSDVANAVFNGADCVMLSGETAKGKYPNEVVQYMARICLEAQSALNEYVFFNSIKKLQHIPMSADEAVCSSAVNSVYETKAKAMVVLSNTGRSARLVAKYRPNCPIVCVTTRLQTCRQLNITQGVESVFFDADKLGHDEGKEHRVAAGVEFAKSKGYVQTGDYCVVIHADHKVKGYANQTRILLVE
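Pyruvate kinase activity monitored as ATP production (luciferase luminescence). Conditions: 0.1 nM enzyme, 0.5 mM PEP, 0.1 mM ADP, 1 h, RT; normalized against uninhibited and no-enzyme wells.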
Shiga inhibitor = A qHTS for Small Molecule Inhibitors of Shiga Toxin. Vero cells, Shiga toxin protein synthesis inhibition reporter. inhibition, % at 38.7 µM. hit rate 9.2% among 290,000; in the data active means inhibition mostly above about 28%, no sharp cut-off; inactive means mostly below about 43%; further: 0% is about no effect
Pf growth 96h = Primary qHTS for delayed death inhibitors of the malarial parasite plastid, 96 hour incubation | P. falciparum luciferase reporter growth, 96 h | Potency, µM (doses to about 28.7 µM), for inactives: at the top dose activity change, negative = inhibition, hits mostly inhibitors | hit rate 6.9% among 320,000 | AID 504834, 2011; further: potency means the concentration at half of the fitted maximal effect; on the % scale 0 is the no-effect control and ±100 the full control effect
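Two parasite generations (96 h, 37 C, 5% CO2) of compound exposure in infected erythrocytes (0.05% parasitemia, 2% hematocrit). Luciferase-reporter P. falciparum; decreased luminescence indicates inhibited growth, aimed at apicoplast-acting delayed death.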
Pf growth 48h = Primary qHTS for delayed death inhibitors of the malarial parasite plastid, 48 hour incubation; P. falciparum luciferase growth in erythrocytes, 48 h; Potency, µM (series often up to 28.7 µM), for the others: at the top dose activity change, negative = inhibition, most hits filed as inhibitors; hit rate 5.9% among 310,000; further: potency means the concentration at half of the fitted maximal effect; on the % scale 0 is the no-effect control and ±100 the full control effect
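Growth was read as firefly luciferase luminescence after a 48 h, 37 C, 5% CO2 exposure of compounds to reporter-bearing P. falciparum cultures (0.1% parasitemia, 2% hematocrit final) in Albumax-supplemented RPMI 1640.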
* marks the source's active call; other numbers are inactive results; i = inactive; ? = inconclusive; . = no result given; [ ] = remark or other dose. Unless noted, the call rests on the fitted dose curve; in most records, active means well fitted inhibition curve with a large enough effect; inconclusive means small, poorly fitted or top-dose-only effect, or another doubt; inactive means no such curve, though single readings can be large or run the other way.

SMILES | Cycloheximide cs | LmPK inhibitor | Shiga inhibitor | Pf growth 96h | Pf growth 48h
CCCCc1nc2cc(C(=O)N3CCC(O)CC3)ccc2o1 | 38* | -9% | 47* | -26% | 153%
O=C(N1CCCCC1)N1CCN(C(c2ccccc2)c2ccccc2)CC1 | -3 | 6% | -8 | 8.3µM* | .
COc1cccc(OC)c1C(=O)Nc1cccc2c1CCCC2 | 1 | 10% | . | -10% | -5%
CCOc1cc(N2CCOCC2)c(OCC)cc1NC(=O)c1ccco1 | -2 | -4% | -14 | ? | -19%
CC(=O)OCCCNc1cc(SCc2ccco2)c2nonc2c1[N+](=O)[O-] | -2 | -1% | -6 | 2.3µM* | 2%
O=C(NCc1ccco1)C1(S(=O)(=O)c2ccccc2)CC=CC1 | 11 | 1% | 9 | 0% | 34%
Cc1ccc(C(=O)OCC(=O)NCCc2ccccc2)cc1C | . | . | . | 13% | 1%
COc1ccccc1CNC(=O)C1CCN(S(=O)(=O)c2ccc(-n3cnnn3)cc2)CC1 | -3 | 6% | -15 | ? | ?
c1ccc2c(N3CCCCC3)nc(N3CCCC3)nc2c1 | -1 | 0% | -9 | 4.7µM* | 13µM*
C=CCOc1c(Br)cc(CNc2nccs2)cc1OC | 5 | -3% | 17 | 0.37µM* | ?
CC(C)CCn1nnnc1C(c1ccc(N(C)C)cc1)N1CCN(C(=O)c2ccco2)CC1 (configuration not stated) | -1 | 0% | 1 | 10µM* | ?
COc1ccc(C)cc1NC(C)C(=O)NC(=O)NC1CCCCC1 (configuration not stated) | . | . | . | ? | 13µM*
CCCC[C@@H](CNC)NC[C@H](Cc1ccc(O)cc1)NCCc1ccc(OCC)cc1 | -4 | -4% | 1 | 0.93µM* | 2.6µM*
COc1ccccc1NC(=O)c1ccccc1NC(=O)c1ccccn1 | . | . | . | ? | -8%
CCOC(=O)C1=C(C)N=c2s/c(=C\c3ccncc3)c(=O)n2C1c1ccc2c(c1)OCO2 (configuration not stated) | -3 | 1% | -13 | -2% | 4.1µM*
COc1ccc(C(C)=O)cc1CSc1ccc2c(c1)OCCO2 | 15 | 6% | 28 | -16% | -10%
O=C(c1sc(N2CCOCC2)nc1-c1ccccc1)N1CCCCC1 | 1 | 0% | 11 | -6% | -10%
COc1ccc(C=O)cc1COc1ccccc1F | -6 | 0% | -10 | 8.3µM* | 23%
CCCN(C(=S)Nc1ccccc1)C1CCS(=O)(=O)C1 (configuration not stated) | -3 | -7% | -16 | ? | 32%
CNC(=O)NC(=O)C(OC(=O)Cc1cccc(C(F)(F)F)c1)c1ccccc1 (configuration not stated) | -3 | -2% | 9 | 32% | 37%
CCOC(=O)c1c(NC(=O)Cn2cnc3scc(-c4ccc(C)cc4)c3c2=O)sc(C)c1C | -2 | -3% | -11 | ? | ?
CCOC(=O)C(CCc1ccccc1)NC(C)C(=O)N1Cc2cc(OC)c(OC)cc2CC1C(=O)O (configuration not stated) | -2 | . | -5 | 12µM* | ?
O=C(COCCOCC(=O)N(c1ccccn1)C1CCCCC1)N(c1ccccn1)C1CCCCC1 | -3 | -3% | -2 | 3% | -24%
COc1ccc(C)cc1NC(=O)c1ccc2c(O)c(S(=O)(=O)c3ccccc3)c(=O)[nH]c2c1 | -2 | 1% | -15 | 43% | 0%
O=C(Nc1cccc(Cl)c1)c1cc(S(=O)(=O)N2CCOCC2)cs1 | -2 | -7% | 4 | 18% | ?
SMILES | Cycloheximide cs | LmPK inhibitor | Shiga inhibitor | Pf growth 96h | Pf growth 48h
C=CCC(NCc1ccco1)c1ccc(OC)cc1OC (configuration not stated) | -7 | -23% | 5 | 10µM* | -12%
COC(=O)c1c(NC(=O)c2cccs2)sc2c1CCC(C)C2 (configuration not stated) | -3 | -2% | 34 | 109% | 87%
CCc1cccc(NS(=O)(=O)c2csc(C(N)=O)c2)c1 | -2 | 6% | -12 | -15% | 0%[0.00184 µM]
O=C(Nc1ccc(F)cc1)NC1CCCCCCC1 | 61* | -4% | 108* | 19% | 51%
Cc1cc2c3c(c1)C1(C(=O)N3C(C)(C)CC2C)C(C#N)=C(N)OC2=C1C(=O)CC(C)(C)C2 (configuration not stated) | -3 | -4% | -4 | ? | 12µM*
O=C(CN1C(=O)COc2ccc(Cl)cc21)NC1CC1 | 1 | -4% | -10 | ? | 11%
COc1ccc(CN2CCN(C(=O)CC(C)C)CC2)c2ccccc12 | 2 | 3% | -19 | . | -25%
O=C(CN1CCN(C(c2ccccc2)c2ccccc2)CC1)N1CCN(c2ccccc2)CC1 | -2 | 9% | -4 | ? | 12µM*
CC(C)[C@H]1COC(c2cc(Cl)cc(Cl)c2)=N1 | -4 | . | i | . | .
CC(C)c1ccc(CN2CCC(Oc3ccc(C(=O)N4CCCC4)cc3)CC2)cc1 | -3 | -5% | -11 | -31% | 6.6µM*
O=C(CCc1ccccc1)OCCOC(=O)CCc1ccccc1 | -4 | -1% | -3 | 18% | 8%
Cc1ccc(NC(=O)c2ccco2)c(NC(=O)c2ccccc2C)c1 | 6 | -1% | -4 | 41% | 35%
O=C1c2cccnc2C(=O)N1c1cccc(-c2nc3ccccc3o2)c1 | 34* | 11% | 68* | -3% | 31%
Cc1ccc(N(CC(=O)NC(C)C)C(=O)CCC(=O)Nc2ccccn2)cc1 | 1 | -2% | -5 | 3.7µM* | 21%
CN(Cc1ccccc1)S(=O)(=O)c1ccc(Cl)c(C(=O)OCC(N)=O)c1 | 20* | 1% | 37* | 32% | 28%
O=C(CN(CC1CCCO1)C(=O)CNS(=O)(=O)c1ccc(Cl)cc1)NCc1ccco1 (configuration not stated) | -3 | 2% | -6 | ? | 14%
CC(=O)Nc1ccc(NC(=O)CCSCCc2ccccn2)cc1 | 6 | -4% | 3 | 5% | 6%
CCC(C)NC(=O)CCNS(=O)(=O)c1ccc(Br)cc1 (configuration not stated) | -2 | -2% | 14 | 7.4µM* | -9%
Cc1cc(-c2n[nH]c(=S)n2/N=C/c2cccc(O)c2)n[nH]1 | 1 | -8% | -2 | 44% | 61%
CCOC(=O)c1ccc(NC(=O)c2cc3ccccc3o2)cc1 | 32* | -8% | 41* | ? | ?
CC(C)(C)CC(=O)Nc1nnc(SCC(=O)N2CCCCC2)s1 | 2 | 5% | 9 | -14% | -15%
CCCN(CCC)S(=O)(=O)c1ccc(C(=O)Nc2nc(-c3ccccc3)c(C(=O)OCC)s2)cc1 | -3 | 3% | 3 | -12% | 12%
CC1(C)OC(=O)C(=NNc2ccc(C(=O)O)cc2)C(=O)O1 | 15 | 3% | 17 | 7% | 26%
COc1nc(NCc2ccco2)nc(NC2CCCCC2)n1 | 26* | 0% | 42 | 23% | -13%

Bioassay records from PubChem.
